High-throughput results deposited in PubChem by several laboratories.
Only some compounds are listed: those with a hit (about 3.1% of all), similar ones and a draw of the others.
Rin1-Abl PPI inh = blocks binding of human Rin1 to Abl. P00519+Q13671. 360,000 compounds, 0.4% hits. inhibition, % at 7.35 µM. TR-FRET Rin1/Abl binding, biochemical; in the data active = inhibition above about 5%, passing the limit was not always enough
Neddyl block = cullin neddylation inhibition | TR-FRET cullin neddylation, biochemical | calls only at 25 µM | 360,000 compounds, 0.58% hits; in the data active = inhibition above about 36%
LEDGF integ inh = blocks HIV-1 LEDGF/p75-dependent DNA integration | TR-FRET IN-LEDGF/p75 DNA integration, Eu/Cy5 | AID 743269 | 370,000 compounds, 0.64% hits | inhibition, % at 3.7 µM;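 active = inhibition above the screen-wide mean plus 3 SD, cut at about 13% in these data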;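 note: signal is the Cy5 over europium emission ratio at 671 and 618 nm; 0% = plate median of compound wells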
MBD2 inh = blocks human MBD2 binding to methylated DNA | TR-FRET, MBD2 binding to methylated oligonucleotide | inhibition, % at 4.4 µM | 370,000 compounds, 0.31% hits | AID 686964; in the data active = inhibition above about 13%
UHRF1 MBD2 ctr = blocks human UHRF1 binding to methylated DNA | 370,000 compounds, 0.75% hits | inhibition, % at 4.4 µM | Q96T88 | UHRF1 binding to methylated oligo, TR-FRET; in the data active = inhibition above about 21%;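 note: UHRF1 SRA domain binding a hemimethylated CpG hairpin DNA probe; 0% = median of test compound wells and 100% = reference inhibitor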
Target sequence (Q96T88 whole entry, looked up, the tested form may be a part): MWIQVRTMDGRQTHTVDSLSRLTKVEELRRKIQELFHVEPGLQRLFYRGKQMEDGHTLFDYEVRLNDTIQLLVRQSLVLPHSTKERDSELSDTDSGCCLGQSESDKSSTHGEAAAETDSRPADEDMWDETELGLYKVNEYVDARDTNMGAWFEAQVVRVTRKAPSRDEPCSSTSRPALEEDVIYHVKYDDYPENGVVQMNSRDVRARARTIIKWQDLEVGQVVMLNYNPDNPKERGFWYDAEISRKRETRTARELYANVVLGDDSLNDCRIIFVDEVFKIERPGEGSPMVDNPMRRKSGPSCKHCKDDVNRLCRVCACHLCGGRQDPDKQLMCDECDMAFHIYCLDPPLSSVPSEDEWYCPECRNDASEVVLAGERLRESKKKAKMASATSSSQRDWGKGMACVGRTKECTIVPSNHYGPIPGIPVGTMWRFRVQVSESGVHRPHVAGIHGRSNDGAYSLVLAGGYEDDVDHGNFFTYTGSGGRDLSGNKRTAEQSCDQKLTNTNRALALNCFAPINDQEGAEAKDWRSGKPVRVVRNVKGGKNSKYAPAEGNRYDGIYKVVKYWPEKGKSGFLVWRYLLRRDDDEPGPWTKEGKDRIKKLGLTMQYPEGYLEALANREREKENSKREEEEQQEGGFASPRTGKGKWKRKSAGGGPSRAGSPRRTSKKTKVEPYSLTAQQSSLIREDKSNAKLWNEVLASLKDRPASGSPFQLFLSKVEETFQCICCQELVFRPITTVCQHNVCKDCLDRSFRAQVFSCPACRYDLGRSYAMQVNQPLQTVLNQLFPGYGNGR
proKLK7 act = activates the human kallikrein-7 zymogen | purified proKLK7, EDANS-DABCYL substrate fluorescence; 100% is mature enzyme control, 0% vehicle | activation, % at 7 µM | 370,000 compounds, 0.9% hits | AID 652039;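 active = activation above the mean of all tested compounds plus 3 SD, computed per campaign excluding outliers beyond control limits, cut at about 13% in these data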
proKLK7 act conf = proKLK7 activation, confirmation; shares compounds with proKLK7 act; purified proKLK7, EDANS-DABCYL substrate fluorescence; scaled: vehicle 0, mature enzyme 100; activation, % at 7 µM; 3,200 compounds, 68% hits;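 active = activation, as change over the incubation, above the mean of all tested compounds plus 3 SD, cut at about 13% in these data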
EDANS interfere = optically interferes with EDANS-DABCYL signal, flagging KLK7 hits. 3,200 compounds, 80% hits. activation, % at 7 µM. EDANS-DABCYL substrate fluorescence interference, no enzyme, 4 h; solvent 0%, active enzyme control 100%. shares compounds with proKLK7 act;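 active = activation above the all-compound mean plus 3 SD, ignoring values outside control-based bounds, cut at about 4.8% in these data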;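 note: value is the 4 h activation minus the activation read at time zero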
EDANS interf = optically interferes with EDANS-DABCYL fluorescence, kallikrein-7 activator counter-screen. 250 compounds, 20% hits. AID 720493. shares compounds with proKLK7 act. EDANS-DABCYL peptide fluorescence interference, no enzyme. EC50, µM;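 active = compounds that raise the fluorescence signal in this interference counterscreen, with EC50 at or below 10 µM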;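 note: intact quenched peptide substrate alone read at 355 nm excitation and 520 nm emission; signal is fluorescence gain from T0 to T4 after four hours at room temperature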
Starred values were filed as active, the others as inactive; i = inactive; . = no result given; + = active, no number.

SMILES	Rin1-Abl PPI inh	Neddyl block	LEDGF integ inh	MBD2 inh	UHRF1 MBD2 ctr	proKLK7 act	proKLK7 act conf	EDANS interfere	others
CCNC(=S)Nc1ccc2c(c1)c(=O)n(C)n2CC=C(C)C	-4	.	-3	1	0	46*	31*	33*
Cc1cc(=O)oc2c(CN3CCOCC3)c(O)ccc12	-3	.	0	0	0	100*	74*	65*
CCOC(=O)CN(c1cc([N+](=O)[O-])ccc1OC)S(C)(=O)=O	0	i	-4	2	1	0	.	.
Nc1ccc(-c2ccc(C(=O)O)s2)cn1	-3	.	-3	-3	0	19*	73*	82*
CCN(CC)S(=O)(=O)c1ccc2c3c(cccc13)C(=O)N2	-5	+	6	-15	-6	23*	15*	21*
CS(=O)(=O)CCC(C(=O)Nc1ccc2c(c1)OCO2)N1Cc2ccccc2C1=O (configuration not stated)	-1	i	1	-2	-5	0	.	.
CC(C)(C)OC(=O)C[C@H]1C/C=C\C[C@H](CC(=O)NCCO)C(=O)N2CCC[C@@H]2COC1=O	3	i	4	2	-2	1	.	.
N=C1/C(=C/c2cccn2Cc2ccc(F)cc2)C(=O)N=C2SC=CN12	0	i	2	-6	3	28*	10	5.6*
CCCSc1ncc(Cl)c(C(=O)Nc2ccc(S(=O)(=O)N3CC(C)OC(C)C3)cc2)n1 (configuration not stated)	0	i	2	0	-4	67*	-145	-145
Cc1cccc(NC(=O)c2cc3c(s2)-c2c(C)cccc2OC3)n1	-6	.	-4	-1	-1	-17	.	.
Cc1cc2c(C)cc(=O)oc2c2c1NCCC2	-5	i	0	-9	-6	68*	62*	63*
CN(C)C=Nc1ccc2nc3c(cc2c1)[nH]c1ccccc13	-3	.	-5	-7	-5	49*	50*	41*	EDANS interf=>69
COc1cc2c(cc1/C=C/C(=O)O)OC(C)C2 (configuration not stated)	0	.	0	0	0	64*	64*	74*
Cc1ccc(C2(C)NC(=O)N(CC(=O)NC3CCCCC3)C2=O)cc1 (configuration not stated)	-3	i	-5	0	0	0	.	.
CC(=O)Nc1ccc2nc3ccccc3nc2c1	-6	i	-2	-6	-13	43*	46*	43*
Nc1nc2nccc(-c3ccc(Cl)cc3)n2n1	-1	.	2	-9	-10	57*	70*	85*
CCN1CCN(Cc2c(O)ccc3c(=O)c(-c4ccccc4OC)coc23)CC1	3	.	-2	-1	0	50*	73*	78*
C[C@]12Cc3ccccc3C1CC1=N[C@@H](c3ccc(C(F)(F)F)cc3)O[C@@]13C[C@@H]2C(=O)N3C1CCN(Cc2ccccc2)CC1 (some centres not stated)	.	.	-3	0	0	0	.	.
CS(=O)(=O)c1ccc(Cl)c(NC(=O)C2CCCCN2S(=O)(=O)c2ccccc2)c1 (configuration not stated)	0	i	1	-3	-1	0	.	.
CCOCCCN(C)C1CCN(S(=O)(=O)c2csc(C(N)=O)c2)CC1	-1	i	1	0	-1	-1	.	.
O=C(NCc1ccccc1)c1ccc(CN(c2ccccn2)S(=O)(=O)c2ccccc2)cc1	1	i	-1	-2	0	0	.	.
CCCN(CCC)Cc1cc(=O)oc2ccccc12	.	.	-2	3	-1	0	.	.
c1ccc2c(Nc3ccc4c(c3)OCCO4)c3c(nc2c1)CCCC3	-8	i	-1	3	-4	0	.	.
CCOC(=O)CNC(=O)c1cc2c(=O)[nH]c3ccc(C)cc3c2s1	-11	.	4	-1	-1	-5	.	.
Cc1ccc2nc(C)cc(C(=O)N3CCCC(N4CCN(c5ccccc5C)CC4)C3)c2c1 (configuration not stated)	0	i	2	-2	0	0	.	.
SMILES	Rin1-Abl PPI inh	Neddyl block	LEDGF integ inh	MBD2 inh	UHRF1 MBD2 ctr	proKLK7 act	proKLK7 act conf	EDANS interfere	others
CC(C)(C)OC(=O)C(Cc1ccc(OC(C)(C)C)cc1)NC(=O)CNC(=O)OCc1ccccc1 (configuration not stated)	1	i	1	4	8	0	.	.
CC(=O)Nc1ccc(S(=O)(=O)C(C#N)c2nc3ccccc3nc2NCCCO)cc1 (configuration not stated)	0	.	-3	-5	-7	39*	53*	69*
Cc1ccc(CN2CCC(CO)(CC3CCCCO3)CC2)o1 (configuration not stated)	1	i	0	0	1	0	.	.
O=C(CN1CCC(NC(=O)Nc2ccc3c(c2)OCO3)CC1)Nc1ccc2c(c1)OCCO2	.	.	-1	-1	0	0	.	.
COc1ccc(OC)c(Nc2nnc(C)c(=O)[nH]2)c1	.	.	-4	1	3	0	.	.
O=C(CSc1nn(-c2ccccc2)c(=S)s1)Nn1cnnc1	6	i	0	-2	2	0	.	.
CCCCNC(=O)CNC(=S)N(CCCN1CCOCC1)Cc1cccs1	-1	i	2	1	1	0	.	.
COC(=O)c1nn(-c2ccc3c(c2)CCN3C(C)=O)cc1O	-2	.	-1	1	0	124*	29*	31*
COCCCNC(=O)c1nnn2c1nc(N)c1cc(Cl)ccc12	.	.	-1	4	-3	15*	40*	40*
O=C(NC1CCCCC1)O[C@H]1CC[C@@]23CCCN2C(=O)CCC[C@H]3C1	.	.	1	1	-1	.	.	.
CSc1ccc(CCNC(=O)CCc2nnc3ccc(N4CCCC4)nn23)cc1	2	i	-1	2	0	0	.	.
